The structures appear in SMILES notation. About 1,400 (58%) of roughly 2,400 compounds were called active.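 The calls were made as follows: active = inhibition of 30% or more at any tested dose; inconclusive = primary hits over the limit that were never retested; inactive = the rest.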 So high a share suggests a set chosen from earlier hits. The list shows a part of the results.

98 compounds from PubChem BioAssay AID624351 (Southern Research Specialized Biocontainment Screening …, 2012) can be followed below.

The experiment in a line: coupled detection enzyme interference, dose response, artefact control for MgcRacGAP inhibitor project, biochemical, coupled enzyme counter-screen (AID 624351).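 Also: signal is the ADP detection kit reading of free GDP without any GAP enzyme.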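 As to inhibition: 0% = median positive control wells and 100% = median negative control wells.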 The settings on record: ADP Hunter coupled enzyme counter-screen, fluorescence, no MgcRacGAP; series mostly up to 80 µM; inhibition: at the top concentration. For orientation: A counterscreen serves to expose hits that act by an unwanted route or on another target.
On to `COc1ccc(CNCC(=O)Nc2ccccc2-n2cccc2)cc1`, for which the inhibition – broadly, the relative decrease from the control value, in per cent – is 8.24% (inactive).
Turning to `C#CCOCCOCCOCCNc1nc(N2CCN(C(=O)[C@H](CCCCN)n3cc(CN)nn3)CC2)nc(N2CCN(C(=O)[C@H](CCCCN)n3cc(CN)nn3)CC2)n1`, the “inhibition” value is 3.07% (inactive).
In the case of `O=c1/c(=C/c2ccc(O)cc2)sc2n1CCCN=2`, the IC50 was 21.7 µM (active).
On to `COc1ccc(NC2CCCN(C(=O)c3ccc(C(C)=O)s3)C2)cc1` (stereo not drawn), for which the IC50 was 80.4 µM (active).
`CCOc1cc(/C=N/NC(=O)CCc2n[nH]c(=O)[nH]c2=O)ccc1O`: the IC50 is 55.6 µM (active).
Turning to `Cc1ccc(CN2CCN(Cc3ccco3)CC2)cc1`, the “inhibition” value was 24.4% (inactive).
Consider `Cc1c(N=C2C=C(Br)C(=O)C(Br)=C2)c(=O)n(-c2ccccc2)n1C`, for which the IC50 is 24.2 µM (active).
`O=C(Cn1sc2ccccc2c1=O)Nc1ccccc1`: the “inhibition” value was -1.87% (inactive).
As to `Oc1ccc(/C=N/Nc2nccnc2Cl)cc1`, the IC50 was 21.1 µM (active).
On the same count and under the same terms, the figure for `CN1C(=O)/C(=C/C=C2\SCCN2C)N(C)C1=S` is 26.6 µM (active).
For the compound `COc1ccc(Oc2c(-c3ccc(O)cc3O)n[nH]c2C)cc1`, the IC50 was 49.1 µM (active).
`COc1ccc(/C=N/Nc2ccccn2)cc1O`: the IC50 was 81.8 µM (active).
`CC(C)Nc1ccc(Nc2ccnc3cc4ccccc4cc23)cc1`: the half-inhibitory concentration (IC50) is 22.4 µM (active).
For the compound `CCCCN(C)CCNC(=O)CSCc1ccc(C)cc1`, the “inhibition” value is 15.9% (inactive).
In the case of `COc1cc(/C=C/C(=O)OCC(=O)NCCC2=CCCCC2)ccc1O`, the IC50 is 51.8 µM (active).
With `O=C(NCc1ccco1)c1sc(=S)n2c1[nH]c(=O)c1ccccc12`, the “inhibition” value was 29.9% (inactive).
With `COc1cc(/C=N/NC(=O)C2(O)c3ccccc3-c3ccccc32)ccc1O`, the IC50 is 45.5 µM (active).
Regarding `CCCCc1nc2ccccc2c(NC(=O)CN2CCN(C)CC2)c1CCC`, the inhibition was 22.9% [at 40 µM] (inactive).
For the compound `O=C(N/N=C/c1ccc(O)c(O)c1)c1cccc(S(=O)(=O)N2CCCCC2)c1`, the IC50 was 72.8 µM (active).
Consider `N=C(N)c1ccc(N=Nc2c(O)ccc3c2[nH]c2ccccc23)cc1`, for which the IC50 was 18 µM (active).
On to `C=CCc1cc(Cl)ccc1OCCNCCN1CCOCC1`, for which the “inhibition” value is 22.5% (inactive).
For the compound `COc1cc(/C=N/NC(=O)c2c(-c3ccccc3)noc2C)ccc1O`, the IC50 is 50.7 µM (active).
The same measure, in the same setting: the figure for `Oc1cccc2c(NC(=S)Nc3ccc(OC(F)F)cc3)cccc12` is 83.5 µM (active); for `CCN(CC)CCNc1ccc(C)c2sc3ccc(O)cc3c(=O)c12` it is 33.2 µM (active).
With `CCc1nc(Nc2ccc(O)cc2)c2oc3ccccc3c2n1`, the IC50 is 19.4 µM (active).
As to `Nc1ccc2nc(C3CCCCC3)[nH]c2c1`, the IC50 is 71.9 µM (active).
Still for that read-out and setting: then `COc1cccc(CNc2ccc(N3CCC(C)CC3)cc2)c1OC`, with 6.68 µM (active); and `CCS(=O)(=O)NC(C)C(c1cccs1)N1CCN(c2ccc(OC)cc2)CC1` (stereo not drawn), with 81.8 µM (active).
Turning to `O=[N+]([O-])c1cccc(/C=N/n2c(-c3cccnc3)n[nH]c2=S)c1`, the IC50 was 24.9 µM (active).
With `Cc1cc(/C=C2\SC(=S)NC2=O)cc(C)c1O`, the IC50 is 29.1 µM (active).
`CCOc1cc(/C=N/NC(=O)CSc2cccc3cccnc23)ccc1O`: the 50% inhibitory concentration (IC50) was 36.7 µM (active).
Regarding `O=C1NC(=S)S/C1=C\c1cc(Cl)cc(Cl)c1O`, the “inhibition” value was 22.8% (inactive).
On the same count and under the same terms, the figure for `CN(CCOc1ccc(Cl)c(Cl)c1)Cc1ccccc1` is 7.09% (inactive).
On to `O=C1ON=C(c2ccccc2)/C1=C/c1ccco1`, for which the “inhibition” value is -3.67% (inactive).
Take `Nc1ccc(N2CCCCC2)c(Cl)c1`: the IC50 was 37.9 µM (active).
As to `CN1CCN(/N=C/c2nc(-c3ccccc3)n3ccccc23)CC1`, the IC50 was 35.6 µM (active).
As for `O=c1c(O)c(-c2ccc(O)c(O)c2)oc2cc(O)ccc12`, the IC50 was 52.8 µM (active).
`O=S(=O)(c1ccccc1)N1N=C(c2ccc(O)cc2)CC1c1ccco1` (stereo not drawn): the “inhibition” value is 21.9% (inactive).
As to `O=C(N/C(=C\c1ccc(O)cc1)C(=O)N1CCCCC1)c1ccccc1`, the IC50 is 54.1 µM (active).
On to `COc1ccc(C)cc1NCc1cccc(OC)c1OC`, for which the IC50 was 70.3 µM (active).
Take `COc1cc2nc(=S)n3[nH]c(CCn4nc(C)cc4C)nc3c2cc1OC`: the IC50 was 19.6 µM (active).
On to `CCOc1ccc(CN2CCN(S(=O)(=O)c3ccc(NC(C)=O)cc3)CC2)cc1`, for which the “inhibition” value is 10.9% (inactive).
Turning to `CSc1nc(O)c(/C=C2\C=Nc3ccccc32)[nH]1`, the IC50 was 33.2 µM (active).
With `O=C1C=CC(=O)c2c(O)c(N3CCN(CCOCCO)CC3)c(Br)c(O)c21`, the “inhibition” value is -3.44% (inactive).
On to `COc1ccc(O)c(/C=N/NC(=O)c2c(C)nnn2-c2nonc2N)c1`, for which the “inhibition” value was 3.93% (inactive).
With `C(=N\Nc1nc2ccccc2[nH]1)/c1c[nH]c2ccccc12`, the IC50 (in general, the concentration at which inhibition is half-maximal) is 37.6 µM (active).
On to `COc1cc(CNc2ccc(N3CCN(C(C)=O)CC3)cc2)ccc1OCc1ccccc1`, for which the IC50 was 13.4 µM (active).
With `COCCNCC(=O)Nc1ccc(C)c(S(=O)(=O)N2CCCCC2)c1`, the “inhibition” value is 17.4% (inactive).
In the case of `COc1cccc(CN2CCN(C(=O)c3ccco3)CC2)c1OC`, the “inhibition” value was 14.7% (inactive).
`Clc1nssc1=Nc1ccc(Br)cc1`: the “inhibition” value is 15.1% (inactive).
On to `CCOc1ccc(OCCOCCN2CCCC2)cc1`, for which the “inhibition” value is 18.7% (inactive).
As for `Cc1ccc(C2=NOC(=O)/C2=C\c2ccc(C)o2)cc1`, the “inhibition” value is -3.56% (inactive).
On to `CCC(=O)Nc1ccc(Nc2ccccc2)cc1`, for which the IC50 was 55.9 µM (active).
On to `C=C1CC(C(=O)N/N=C/c2ccc(O)cc2)C1`, for which the IC50 is 45.9 µM (active).
As to `Cc1sc2ncnc(N(C)CCc3ccccn3)c2c1C`, the “inhibition” value is 23.9% (inactive).
For `Cc1cc(OCCCN2CCN(Cc3ccccc3)CC2)ccc1[N+](=O)[O-]`, the “inhibition” value was 24.2% (inactive).
The same measure, in the same setting: then `CC(C)CC(=O)N1CCN(Cc2cccc([N+](=O)[O-])c2)CC1`, with 13.1% (inactive); and `OCCNCCSc1nc(C2CCCCC2)n(-c2ccccc2Cl)n1`, with 13.2% (inactive).
Regarding `COc1ccc(CNCC(=O)Nc2cc(OC)cc(OC)c2)cc1`, the “inhibition” value is 20.6% (inactive).
Turning to `COCCNCC(=O)Nc1nc(C)cs1`, the “inhibition” value was 19.2% (inactive).
Take `CN1CCN(C=NC2=NN(c3cccc(C(F)(F)F)c3)CC2)CC1`: the 50% inhibitory concentration (IC50) is 34.1 µM (active).
As to `COc1ccc(NC2CCCN(C(=O)COc3ccc(C(C)=O)cc3)C2)cc1` (stereo not drawn), the IC50 is 74.9 µM (active).
Consider `COc1cc(CNCc2cc(OC)c(OC)c(OC)c2)cc(OC)c1`, for which the “inhibition” value is -0.49% (inactive).
Turning to `CCOC(=O)C1=C(O)/C(=C\c2ccc(O)c(OCC)c2)N=C1C`, the IC50 was 52.3 µM (active).
On to `COc1ccc(-n2nc3c(c2NC(=O)CCCCl)CSC3)cc1`, for which the “inhibition” value was 3.42% (inactive).
Regarding `CN1C=CC(=CC=C2C=CC(=O)C=C2)C=C1`, the IC50 is 23.1 µM (active).
As for `COc1cc(/C=c2\sc3n(c2=O)CCCN=3)ccc1O`, the IC50 was 17.7 µM (active).
In the case of `COc1cc(/C=N/NC(=O)CCn2nnc3ccccc32)ccc1O`, the IC50 is 53.8 µM (active).
Still for that read-out and setting: the figure for `Oc1ccc(Br)cc1C=Nc1ccc2[nH]ncc2c1` is 48.2 µM (active).
As for `O=C(COC(=O)c1ccccc1)Nc1ncc([N+](=O)[O-])s1`, the “inhibition” value was 5.57% (inactive).
With `CC(C(=O)N1CCCc2ccccc21)N1CCN(c2ccccn2)CC1` (stereo not drawn), the “inhibition” value is 21.2% (inactive).
For `CC/C(=N\O)c1ccc(O)c(OC)c1`, the IC50 was 61.2 µM (active).
Same read-out and setting: then `Nc1ccc2c(c1)Cc1cc(N)c(Br)cc1-2`, with 7.05 µM (active).
The same measure, in the same setting: then `COc1ccc(Cn2nnnc2C(c2cccnc2)N2CCN(c3ccc(O)cc3)CC2)cc1` (stereo not drawn), with 50.3 µM (active).
Consider `COc1cc(/C=C2/C(=O)NN(c3ccc(Cl)cc3)C2=O)cc(Br)c1O`, for which the “inhibition” value was 12.1% (inactive).
Take `CSc1nc(=S)c2[nH]c(=S)[nH]c2[nH]1`: the “inhibition” value is 13.2% (inactive).
In the case of `Cc1ccc(NC(=O)CCNCc2ccco2)cc1S(=O)(=O)N(C)C`, the “inhibition” value was 17.8% (inactive).
For the compound `N#CC1=C(S)N(c2ccccc2)C(c2ccc(-c3ccccc3Cl)o2)NC1=O` (stereo not drawn), the “inhibition” value is 5.31% (inactive).
On to `CC(=O)N1CCN(c2ccc(NCc3cccc(C)c3)cc2)CC1`, for which the IC50 was 7.75 µM (active).
Turning to `Nc1ccc2c(c1)OC1(CCCC1)O2`, the IC50 was 26 µM (active).
Consider `CCOc1cc(/C=N/Nc2ncc(C)c(=O)[nH]2)ccc1O`, for which the IC50 was 38.9 µM (active).
In the case of `CC1(C)OC(=O)C(=Cc2ccc(-c3ccc(S(N)(=O)=O)cc3)o2)C(=O)O1`, the “inhibition” value is -0.06% (inactive).
For `COc1cc(/C=C/C(=O)OCC(=O)c2ccc(OC(F)F)cc2)ccc1O`, the IC50 was 58.2 µM (active).
Regarding `CCOC(=O)c1c(C)[nH]sc1=S`, the IC50 is 44.3 µM (active).
With `COc1cccc2[nH]c(C(=O)NN)c(N)c12`, the “inhibition” value was 19.8% (inactive).
In the case of `COc1ccc(-n2sc3ccccc3c2=O)cc1`, the “inhibition” value was 10.5% (inactive).
Take `CN1C=CC=C/C1=C(\C#N)c1nc2ccccc2[nH]1`: the IC50 is 52.5 µM (active).
In the case of `COc1ccc(NC2CCCN(C(=O)CCN3CCCO3)C2)cc1` (stereo not drawn), the “inhibition” value was 27.3% (inactive).
`Cc1ccc2c(c1)cc(C(=O)NCc1ccccc1)n2C`: the “inhibition” value was 1.98% (inactive).
Turning to `CSc1ccccc1NC(=O)CNCCCN1CCOCC1`, the “inhibition” value was 22.1% (inactive).
As for `COc1cc2c(cc1NC(=S)Nc1ccccc1C)oc1ccccc12`, the IC50 was 41.1 µM (active).
Turning to `N#CCCN1CCN(CCC#N)c2ccccc21`, the IC50 was 20 µM (active).
For the compound `COc1cc(/C=C/C(=O)OCC(=O)N2CCCc3ccccc32)ccc1O`, the half-maximal inhibitory concentration (IC50) is 27.8 µM (active).
For `CCCc1c(C)[nH]c2ccc(C(=O)O)cc2c1=S`, the “inhibition” value was 4.17% (inactive).
Regarding `Cn1cccc1/C=N/N1CCN(c2ccccn2)CC1`, the concentration for half-maximal inhibition (IC50) is 31.9 µM (active).
Same read-out and setting: then `CCOC(=O)CSc1nc(N)c(C(=O)Nc2ccc(N(C)C)cc2)s1`, with 32.8 µM (active); and `CCn1c(SC(C)C)nnc1-c1cc(-c2ccccc2)sc1N`, with 26.7 µM (active).
`Clc1ccccc1CNCc1ccc2c(c1)OCO2`: the “inhibition” value was 19.8% (inactive).
